Among all 5,500 compounds or so, about 2,000 (36%) were called active. Inconclusive results (about 18%) are left out. This is one part of the list. Values without a mark were called inactive. Cut-off read from the data, not from the text of the source: active = normalized growth mostly below about 0.91 (no sharp cut-off); inconclusive = no clear call, values can overlap the other calls; inactive = mostly above about 0.92.
Assay: chemical genetic growth profiling, strain panel (AID 1159580);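 note: tested at 20 µM; growth read once vehicle control cultures reached saturation at 30 °C; 1 = growth at the plate median or of vehicle wells; lower values mean less growth of the strain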
Conditions: S. cerevisiae deletion strains, growth OD
[1] = locus YBL105C, strain PKC1, stronger effect = lower value
[2] = locus YBR135W, strain CKS1, stronger effect = lower value
[3] = locus YBR160W, strain CDC28, stronger effect = lower value
[4] = locus YDL017W, strain CDC7, stronger effect = lower value
[5] = locus YDL028C, strain MPS1, stronger effect = lower value
[6] = locus YDL108W, strain KIN28, stronger effect = lower value
[7] = locus YDL132W, strain cdc53, stronger effect = lower value
[8] = locus YDL214C, strain PRR2, stronger effect = lower value
[9] = locus YDR052C, strain DBF4, stronger effect = lower value
[10] = locus YDR054C, strain cdc34, stronger effect = lower value
[11] = locus YDR477W, strain SNF1, stronger effect = lower value
[12] = locus YER123W, strain YCK3, stronger effect = lower value
[13] = locus YER133W, strain GLC7, stronger effect = lower value
[14] = locus YFL029C, strain CAK1, stronger effect = lower value
[15] = locus YFR003C, strain YPI1, stronger effect = lower value
[16] = locus YFR028C, strain CDC14, stronger effect = lower value
[17] = locus YGR040W, strain KSS1, stronger effect = lower value
[18] = locus YGR052W, strain FMP48, stronger effect = lower value
[19] = locus YGR092W, strain DBF2, stronger effect = lower value
[20] = locus YHR030C, strain SLT2, stronger effect = lower value
[21] = locus YHR079C, strain IRE1, stronger effect = lower value
[22] = locus YHR082C, strain KSP1, stronger effect = lower value
[23] = locus YHR205W, strain SCH9, stronger effect = lower value
[24] = locus YIL147C, strain SLN1, stronger effect = lower value
[25] = locus YJL095W, strain BCK1, stronger effect = lower value
[26] = locus YJL128C, strain PBS2, stronger effect = lower value
[27] = locus YJL157C, strain FAR1, stronger effect = lower value
[28] = locus YJR066W, strain TOR1 (second series), stronger effect = lower value
[29] = locus YJR066W, strain TOR1, stronger effect = lower value
[30] = locus YKL048C, strain ELM1, stronger effect = lower value
[31] = locus YKL067W, strain YNK1, stronger effect = lower value
[32] = locus YKL101W, strain HSL1, stronger effect = lower value
[33] = locus YKL203C, strain TOR2, stronger effect = lower value
[34] = locus YLR113W, strain HOG1, stronger effect = lower value
[35] = locus YLR133W, strain CKI1, stronger effect = lower value
[36] = locus YLR403W, strain SFP1, stronger effect = lower value
[37] = locus YML070W, strain DAK1, stronger effect = lower value
[38] = locus YMR001C, strain CDC5, stronger effect = lower value
[39] = locus YMR205C, strain PFK2 (second series), stronger effect = lower value
[40] = locus YMR277W, strain FCP1, stronger effect = lower value
[41] = locus YNL006W, strain LST8, stronger effect = lower value
[42] = locus YNL020C, strain ARK1, stronger effect = lower value
[43] = locus YNL183C, strain NPR1, stronger effect = lower value
[44] = locus YNL207W, strain RIO2, stronger effect = lower value
[45] = locus YNL222W, strain SSU72, stronger effect = lower value
[46] = locus YNL307C, strain MCK1 (second series), stronger effect = lower value
[47] = locus YOL078W, strain AVO1, stronger effect = lower value
[48] = locus YOL136C, strain PFK27, stronger effect = lower value
[49] = locus YOR061W, strain CKA2, stronger effect = lower value
[50] = locus YOR119C, strain RIO1, stronger effect = lower value
[51] = locus YOR231W, strain MKK1, stronger effect = lower value
[52] = locus YOR329C, strain SCD5, stronger effect = lower value
[53] = locus YPL031C, strain PHO85, stronger effect = lower value
[54] = locus YPL153C, strain RAD53, stronger effect = lower value
[55] = locus YPL204W, strain HRR25, stronger effect = lower value
[56] = locus YPL209C, strain IPL1, stronger effect = lower value
[57] = locus YPL256C, strain CLN2, stronger effect = lower value
[58] = locus YPR025C, strain CCL1, stronger effect = lower value
[59] = locus YPR106W, strain ISR1, stronger effect = lower value
[60] = locus YPR111W, strain DBF20, stronger effect = lower value
[61] = strain NNK1, stronger effect = lower value
[62] = strain TSCII, stronger effect = lower value

Compound: O=C(Oc1ccc(C(F)(F)F)cc1[N+](=O)[O-])c1cccc(Cl)c1
- normalized growth [1]: 0.953
- normalized growth [2]: 0.936
- normalized growth [3]: 0.944
- normalized growth [4]: 0.947
- normalized growth [5]: 0.941
- normalized growth [6]: 0.936
- normalized growth [7]: 0.911
- normalized growth [8]: 0.746
- normalized growth [9]: 0.944
- normalized growth [10]: 0.613 (active)
- normalized growth [11]: 0.626 (active)
- normalized growth [12]: 0.423 (active)
- normalized growth [13]: 0.584 (active)
- normalized growth [14]: 0.923
- normalized growth [15]: 0.944
- normalized growth [16]: 0.938
- normalized growth [17]: 0.617 (active)
- normalized growth [18]: 0.124 (active)
- normalized growth [19]: 0.133 (active)
- normalized growth [20]: 0.132 (active)
- normalized growth [21]: 0.22 (active)
- normalized growth [22]: 0.162 (active)
- normalized growth [23]: 0.00246 (active)
- normalized growth [24]: 0.947
- normalized growth [25]: 0.141 (active)
- normalized growth [26]: 0.132 (active)
- normalized growth [27]: 0.638 (active)
- normalized growth [28]: 0.248 (active)
- normalized growth [29]: 0.134 (active)
- normalized growth [30]: 0.623 (active)
- normalized growth [31]: 0.645 (active)
- normalized growth [32]: 0.662 (active)
- normalized growth [33]: 0.712
- normalized growth [34]: 0.21 (active)
- normalized growth [35]: 0.556 (active)
- normalized growth [36]: 0.0472 (active)
- normalized growth [37]: 0.521 (active)
- normalized growth [38]: 0.943
- normalized growth [39]: 0.584 (active)
- normalized growth [40]: 0.948
- normalized growth [41]: 0.945
- normalized growth [42]: 0.513 (active)
- normalized growth [43]: 0.132 (active)
- normalized growth [44]: 0.571 (active)
- normalized growth [45]: 0.93
- normalized growth [46]: 0.295 (active)
- normalized growth [47]: 0.939
- normalized growth [48]: 0.426 (active)
- normalized growth [49]: 0.369 (active)
- normalized growth [50]: 0.448 (active)
- normalized growth [51]: 0.348 (active)
- normalized growth [52]: 0.946
- normalized growth [53]: 0.507 (active)
- normalized growth [54]: 0.581 (active)
- normalized growth [55]: 0.449 (active)
- normalized growth [56]: 0.941
- normalized growth [57]: 0.266 (active)
- normalized growth [58]: 0.937
- normalized growth [59]: 0.584 (active)
- normalized growth [60]: 0.363 (active)
- normalized growth [61]: 0.554 (active)
- normalized growth [62]: 0.94

Compound: Cc1ccccc1C(=O)Oc1ccc(C(F)(F)F)cc1[N+](=O)[O-]
- normalized growth (locus YAR019C, strain CDC15, stronger effect = lower value): 0.961
- normalized growth [1]: 0.969
- normalized growth [2]: 0.964
- normalized growth (locus YBR136W, strain MEC1, stronger effect = lower value): 0.962
- normalized growth [3]: 0.966
- normalized growth [4]: 0.975
- normalized growth [5]: 0.947
- normalized growth (locus YDL101C, strain DUN1, stronger effect = lower value): 0.979
- normalized growth [6]: 0.964
- normalized growth [7]: 0.964
- normalized growth [8]: 0.864
- normalized growth [9]: 0.969
- normalized growth [10]: 0.965
- normalized growth (locus YDR226W, strain ADK1, stronger effect = lower value): 0.982
- normalized growth [11]: 0.937
- normalized growth [12]: 0.883
- normalized growth [13]: 0.941
- normalized growth (locus YFL009W, strain cdc4, stronger effect = lower value): 0.96
- normalized growth [14]: 0.965
- normalized growth [15]: 0.972
- normalized growth (locus YFR019W, strain FAB1, stronger effect = lower value): 0.979
- normalized growth [16]: 0.963
- normalized growth [17]: 0.934
- normalized growth [18]: 0.894
- normalized growth [19]: 0.807
- normalized growth [20]: 0.769 (active)
- normalized growth [21]: 0.836
- normalized growth [22]: 0.951
- normalized growth [23]: 0.79
- normalized growth [24]: 0.97
- normalized growth [25]: 0.831
- normalized growth [26]: 0.868
- normalized growth [27]: 0.899
- normalized growth (locus YJR016C, strain ILV3, stronger effect = lower value): 0.968
- normalized growth [28]: 0.891
- normalized growth [29]: 0.948
- normalized growth [30]: 0.925
- normalized growth [31]: 0.879
- normalized growth [32]: 0.874
- normalized growth (locus YKL193C, strain SDS22, stronger effect = lower value): 0.971
- normalized growth [33]: 0.956
- normalized growth [34]: 0.614 (active)
- normalized growth [35]: 0.909
- normalized growth [36]: 0.908
- normalized growth [37]: 0.891
- normalized growth [38]: 0.969
- normalized growth [39]: 0.898
- normalized growth [40]: 0.962
- normalized growth [41]: 0.977
- normalized growth [42]: 0.893
- normalized growth (locus YNL161W, strain CBK1, stronger effect = lower value): 0.971
- normalized growth [43]: 0.861
- normalized growth [44]: 0.956
- normalized growth [45]: 0.955
- normalized growth [46]: 0.823
- normalized growth [47]: 0.969
- normalized growth [48]: 0.869
- normalized growth [49]: 0.879
- normalized growth [50]: 1
- normalized growth [51]: 0.827
- normalized growth [52]: 0.964
- normalized growth [53]: 0.917
- normalized growth [54]: 0.917
- normalized growth [55]: 0.882
- normalized growth [56]: 0.967
- normalized growth [57]: 0.784 (active)
- normalized growth [58]: 0.959
- normalized growth [59]: 0.955
- normalized growth [60]: 0.912
- normalized growth [61]: 0.941
- normalized growth [62]: 0.96
